Here are results for eight compounds from PubChem BioAssay (NCI).

Compounds without any hit were thinned out: in the full panel of roughly 83,000, 20% have a hit.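 Cell lines were cultured in 96-well plates, exposed to a single compound concentration, and assessed for percent growth 48 hours later.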 A number with no mark means an inactive call. Activity calls are given as the source filed them. Rule for the calls: active = growth percent below 10; inactive = the rest.

Among the test systems are HCT-15 colon; HT29 colon; SNB-75 CNS; SNB-19 CNS; U251 CNS; PC-3 prostate; SK-MEL-5 melanoma; UACC-62 melanoma; LOX IMVI melanoma; SK-MEL-28 melanoma; SK-MEL-2 melanoma; EKVX NSCLC; SN12C renal; UO-31 renal; TK-10 renal; ACHN renal; CAKI-1 renal; A498 renal; CCRF-CEM leukemia; MOLT-4 leukemia.
Holding throughout (experiment): NCI-60 one-dose screen, 48 h (100 = growth as untreated, 0 = no growth, -100 = all killed)
Common to all, as to details: 10 µM unless noted

Take `C=C1C(=O)O[C@H]2[C@H]1CC/C(COC(=O)C(=O)c1c[nH]c3ccc(Cl)cc13)=C\CC[C@@]1(C)O[C@@H]21`: the growth was -58.4% (active) in the test with HCT-15 colon; -52.7% (active) with HT29 colon; -97% (active) with SNB-75 CNS; -71.6% (active) in the test on SNB-19 CNS; -93.1% (active) in the test on U251 CNS; -74.4% (active) in the test with PC-3 prostate. The growth was -97.6% (active) in the test with SK-MEL-5 melanoma; -81.8% (active) in the test on UACC-62 melanoma; -92.7% (active) in the test with LOX IMVI melanoma; -72.4% (active) with SK-MEL-28 melanoma; -58.9% (active) with SK-MEL-2 melanoma; -73.6% (active) in the test on EKVX NSCLC. The growth with SN12C renal was -86.8% (active); in the test on UO-31 renal, -94.4% (active); in the test with TK-10 renal it was -96.4% (active); in the test on ACHN renal, -84.3% (active); with CAKI-1 renal, -87.5% (active); in the test on A498 renal, -87.4% (active). Besides, the growth was -41.3% (active) in the test on CCRF-CEM leukemia and -12.4% (active) with MOLT-4 leukemia.

For the compound `Cc1cc(C)c2c(c1)N(C)c1ncnc(-n3c(C)nc4cc(C)ccc43)c1CC2C` (stereo not given), the growth with HCT-15 colon is 32.6%; in the test on HT29 colon, 34.3%; with SNB-75 CNS, 29.4%; in the test with SNB-19 CNS, 50.4%; with U251 CNS, 34.5%; in the test with PC-3 prostate, 24.7%. Also, the growth in the test with SK-MEL-5 melanoma was 13.6%; in the test with UACC-62 melanoma, 31.6%; in the test on LOX IMVI melanoma it was 43.1%; in the test with SK-MEL-28 melanoma, 59%; in the test on SK-MEL-2 melanoma it was 46.7%; in the test on EKVX NSCLC, 45.2%. For the same compound, the growth was 62.3% in the test on SN12C renal; 39% in the test with UO-31 renal; 53.3% in the test with TK-10 renal; 39.4% in the test with ACHN renal; 37.3% in the test with CAKI-1 renal; 0.985% (active) with A498 renal. Also, the values for the growth with CCRF-CEM leukemia and with MOLT-4 leukemia were 21.6% and 27.8%, respectively.

For the compound `CN(C)Cc1cc(C(C)(C)C)cc(Br)c1O`, the growth in the test with HCT-15 colon was 95.6%; in the test with HT29 colon, 81.8%; with SNB-75 CNS, 91.5%; in the test with SNB-19 CNS, 113%; with U251 CNS, 107%; with PC-3 prostate it was 90.5%. Further, the growth in the test with SK-MEL-5 melanoma is 96.1%; in the test on UACC-62 melanoma, 101%; with LOX IMVI melanoma it was 103%; in the test with SK-MEL-28 melanoma it was 112%; in the test on SK-MEL-2 melanoma, 113%; in the test with EKVX NSCLC it was 96.8%. The growth in the test with SN12C renal was 105%; in the test with UO-31 renal it was 98%; with TK-10 renal, 100%; in the test on ACHN renal, 108%; in the test with CAKI-1 renal, 91.6%; in the test on A498 renal it was 90.6%. Further, the growth with CCRF-CEM leukemia is 116%; with MOLT-4 leukemia, 110%.

For `Clc1ccc(-c2cc(-c3ccccc3)nc(N3CCN(CCCNc4ccnc5cc(Cl)ccc45)CC3)n2)cc1`, the growth in the test with HCT-15 colon is -25.5% (active); with HT29 colon it was -1.6% (active); in the test on SNB-75 CNS, -23.9% (active); in the test on SNB-19 CNS it was 49%; in the test on U251 CNS, -52.9% (active); in the test on PC-3 prostate, 43.1%. Also, the growth is 33.2% in the test on SK-MEL-5 melanoma; 51% with UACC-62 melanoma; -95.5% (active) in the test with LOX IMVI melanoma; -37.5% (active) in the test on SK-MEL-28 melanoma; 12.4% with SK-MEL-2 melanoma; 80.1% in the test on EKVX NSCLC. Also, the growth was -90.2% (active) in the test on SN12C renal; -52% (active) in the test on UO-31 renal; 40.5% with TK-10 renal; 3.37% (active) in the test with ACHN renal; -31.5% (active) with CAKI-1 renal; 69.5% with A498 renal. Besides, the growth is 2.6% (active) with CCRF-CEM leukemia and 2.31% (active) in the test on MOLT-4 leukemia.

Take `COC12C=C/C(=C(/C(=O)OCc3csc(SC)n3)C(=O)CCCCCCCCC3(OC)C=C/C(=C(/C(=O)OCc4cnc(SC)s4)C(=O)CCCCCCCC1)O3)O2` (stereo not given): the growth in the test with HCT-15 colon was 76.8%; in the test with HT29 colon, 27.5%; in the test on SNB-75 CNS it was 98.3%; in the test with SNB-19 CNS it was 47.3%; with U251 CNS it was 36.9%; in the test with PC-3 prostate, 27.4%. The growth is 11.3% in the test on SK-MEL-5 melanoma; 6.98% (active) in the test on UACC-62 melanoma; -22.9% (active) in the test on LOX IMVI melanoma; 36.3% with SK-MEL-28 melanoma; 55.8% in the test with SK-MEL-2 melanoma; 33.5% with EKVX NSCLC. For the same compound, the growth with SN12C renal is 28.9%; in the test with UO-31 renal, 43.5%; in the test on TK-10 renal, 47.6%; in the test on ACHN renal, 6% (active); with CAKI-1 renal, 68%; in the test with A498 renal, 34.9%. Besides, the figures for the growth in the test on CCRF-CEM leukemia and in the test on MOLT-4 leukemia were 14.6% and 1.34% (active), respectively.

For `CCSc1ccnc(N)n1`, the growth with HCT-15 colon was 102%; in the test with HT29 colon, 113%; in the test with SNB-75 CNS it was 95.2%; in the test with SNB-19 CNS, 103%; in the test with U251 CNS, 105%; with PC-3 prostate, 96%. For the same compound, the growth is 107% with SK-MEL-5 melanoma; 99% in the test with UACC-62 melanoma; 99.9% in the test on LOX IMVI melanoma; 114% with SK-MEL-28 melanoma; 106% with SK-MEL-2 melanoma; 104% in the test with EKVX NSCLC. The growth in the test with SN12C renal was 106%; in the test on UO-31 renal, 97.7%; in the test with TK-10 renal it was 101%; with ACHN renal it was 96.8%; in the test with CAKI-1 renal, 82.1%; in the test with A498 renal, 98.1%. Also, the results for the growth in the test with CCRF-CEM leukemia and with MOLT-4 leukemia were 97.3% and 124%, respectively.

As for `CC(C)(C)CC(C)(C)Nc1c(-c2c(O)c3ccccc3oc2=O)nc2sc3ccccc3n12`, the growth was 20% in the test on HCT-15 colon; 34.8% with HT29 colon; 49.7% with SNB-75 CNS; 26.1% with SNB-19 CNS; 25.5% with U251 CNS; 34.9% with PC-3 prostate. For the same compound, the growth was 42% in the test with SK-MEL-5 melanoma; 30.4% in the test with UACC-62 melanoma; 36.4% in the test with LOX IMVI melanoma; 58.2% with SK-MEL-28 melanoma; 66.2% in the test on SK-MEL-2 melanoma; 26.6% with EKVX NSCLC. Besides, the growth in the test on SN12C renal is 51%; with UO-31 renal, 16%; in the test on TK-10 renal, 32.3%; with ACHN renal, 33.7%; with CAKI-1 renal, 23.5%; with A498 renal, 69.6%. The growth is 23.4% in the test on CCRF-CEM leukemia and 28.5% in the test on MOLT-4 leukemia.

In the case of `Cc1ccc(NC(=O)c2cc3ccccc3cc2O)c(C)c1`, the growth was 77.4% in the test with HCT-15 colon; 104% in the test with HT29 colon; 96.8% in the test with SNB-75 CNS; 105% in the test with SNB-19 CNS; 97.5% in the test with U251 CNS; 35.9% in the test on PC-3 prostate. For the same compound, the growth is 49.4% with SK-MEL-5 melanoma; 66.1% in the test with UACC-62 melanoma; 88% with LOX IMVI melanoma; 81.9% with SK-MEL-28 melanoma; 91.8% in the test with SK-MEL-2 melanoma; 79.6% in the test on EKVX NSCLC. For the same compound, the growth was 89.7% in the test on SN12C renal; 69.2% in the test with UO-31 renal; 93.8% in the test with TK-10 renal; 91.7% with ACHN renal; 66.5% with CAKI-1 renal; 68.4% in the test with A498 renal. Besides, the growth in the test on CCRF-CEM leukemia was 67.8%; in the test on MOLT-4 leukemia it was 104%.
